This note sets out measurements from PubChem BioAssay AID1259343 (VanderVen Lab, College of Veterinary Medicine, Cornell …, 2017).

The whole screen tested about 6,200 compounds, of which about 2,900 (47%) were called active. So high a share suggests a set chosen from earlier hits. The list shows a part of the results. Values without a mark were called inactive. Cut-off read from the data, not from the text of the source: active = inhibition above about 50%; inactive = the rest.

The assay in a line: Mycobacterium tuberculosis growth inhibition, primary screen (AID 1259343). The conditions noted are these: inhibition: at 10 µM, stronger effect = higher value; outcome: 10 uM.
One may read the inhibition as the drop in the measured response relative to a control, in per cent. With `NC(N)=NN=Cc1ccc(-c2ccccc2)cc1`, the inhibition was 38.6%.
The result for `NC(=O)c1cccc(COc2cc(Cl)cc(Cl)c2)c1` reads 49.7%.
Consider `COc1ccc(F)cc1CN1CCN(c2ncnc3sc4c(c23)CCCC4)CC1`, for which the inhibition was 60% (active).
The result for `CC(CCc1ccccc1)NC(=O)c1cc(Cl)ccn1` (stereo unspecified) reads 43.1%; that for `CNc1nc(=S)[nH]c2ccccc12`, 72.5% (active); that for `CN(CC(=O)Nc1ccccc1Br)C1CCc2ccccc21` (stereo unspecified), 34.1%.
For the molecule `Cn1ccsc1=NC(=O)CCN1c2ccccc2Sc2ccccc21`, the inhibition was -5.61%.
The result for `O=C1O/C(=C/Br)CCC1c1cccc2ccccc12` (stereo unspecified) reads 102% (active).
For `COc1cccc(C2CC2C(=O)Nc2cnc(C3CC3)nc2)c1` (stereo unspecified), the inhibition is 37.3%.
For the molecule `CC(C)Cn1c(-c2ccco2)nc2c(c(=O)c3ccccc3n2C)c1=O`, the inhibition is -27.4%.
As for `O=C(CC1CCCC1)NCCCNC(=O)CC1CCCC1`, the inhibition is 7.09%.
As for `CC(=O)Nc1ccc(OC/C=C/c2ccccc2)cc1`, the inhibition was 87.3% (active).
For the molecule `O=[N+]([O-])c1cnc(Nc2ccccc2Cl)c([N+](=O)[O-])c1`, the inhibition is -16.6%.
Take `Cc1ccc(C(C)CCN2CCC(C(=O)Nc3ccc(-n4cccn4)cc3)CC2)o1` (stereo unspecified): the inhibition is 81.8% (active).
Turning to `Cc1ccccc1OCC(=O)N1CCOC(COCc2ccccc2F)C1` (stereo unspecified), the inhibition is 72.4% (active).
On to `CC(NC(=O)C/C=C/c1cccc(F)c1)C(O)Cc1ccccc1` (stereo unspecified), for which the inhibition is 15.7%.
Take `COC(=O)C(Nc1ccc(OC)cc1)(c1cc(OC)c(O)c(OC)c1)C(F)(F)F` (stereo unspecified): the inhibition was 84% (active).
For the molecule `COc1ccccc1CNC(=O)C1(S(=O)(=O)c2ccc(Cl)cc2)CCCC1`, the inhibition is 2.93%.
For the molecule `CC1(C(=O)Nc2nc(-c3cccc(Cl)c3)ns2)CCOCC1`, the inhibition is 89.4% (active).
For `CNS(=O)(=O)c1ccc(C(=O)N2CCc3ccccc32)o1`, the inhibition is 89.9% (active).
Consider `CC(C)c1noc(C(C)Nc2ccc3c(c2)CCO3)n1` (stereo unspecified), for which the inhibition was 1.87%.
For the molecule `O=C1N=C2OC(C(=O)Nc3cccc(Cc4ccccc4)c3)=CN2CCN1`, the inhibition was 91.3% (active).
As to `Clc1ccc(Cl)c(SCCSc2ncn[nH]2)c1`, the inhibition is 23.3%.
For `CN(Cc1ccc(F)cc1F)C(=O)NCc1ccccc1` the value was 93% (active); for `CCCc1cc(=O)oc2cc(O)ccc12`, 55.5% (active); for `COc1cccc(-c2cn3c(C(=O)Nc4ccccn4)csc3n2)c1`, 75.6% (active).
In the case of `C=CCN=c1scc(-c2ccccc2)n1N=Cc1ccccn1`, the inhibition was 20.3%.
As to `CCCCCOc1ccc(Nc2cc(-c3cccc(N)c3)ncn2)cc1`, the inhibition was 5.27%.
For the molecule `CC(C)c1ccc(C2N=C(N)Nc3nc4ccccc4n32)cc1` (stereo unspecified), the inhibition was 13.8%.
As to `Cc1cccc(OCCN(C)c2cnn(-c3ccc(F)cc3F)c(=O)c2Cl)c1`, the inhibition was 14.4%.
The result for `Cc1csc(Sc2ccc(NC(=O)c3cnn(C)c3C)cc2)n1` reads 16.3%.
`COCCNC(=S)NN=C(C)c1ccc(Cl)s1`: the inhibition is 79.3% (active).
With `O=C(c1ccc([N+](=O)[O-])cc1)N1CCN(c2nc(-c3ccccc3)c3cc(Cl)ccc3n2)CC1`, the inhibition was 68% (active).
On to `CC(NC(=O)NC(=O)N(C1CCCCC1)S(C)(=O)=O)C1CC2CCC1C2` (stereo unspecified), for which the inhibition was 79.8% (active).
Take `Cc1ccc2nc(-c3ccncc3)cc(-c3ccccc3)c2c1`: the inhibition was 53.7% (active).
For `Cc1coc2c1C(=O)C(=O)c1c-2ccc2c1CCCC2(C)C`, the inhibition is 58.8% (active).
In the case of `O=C(Nc1ccc(-n2cccn2)cc1)C1CCCCN1Cc1cc2ccccc2[nH]1` (stereo unspecified), the inhibition is 80.4% (active).
Consider `O=C(Nc1nnc(C2CC2)s1)N1CCC(Cc2cccc(F)c2)CC1`, for which the inhibition is -2.76%.
As for `CCC(=O)OC(C#N)C1=C(Cl)C(=O)c2ccccc2C1=O` (stereo unspecified), the inhibition was 103% (active).
Take `CCC1(C)Oc2ccccc2C2CC(c3ccccc3)=NN21` (stereo unspecified): the inhibition was -17%.
The result for `O=C(c1cc(Br)cc(Br)c1)N1CCCCCC1` reads -4.59%.
For the molecule `COC(=O)CSCCOc1ccc(OCCSCC(=O)OC)cc1`, the inhibition was 88.5% (active).
For the molecule `COCCn1c(SCCc2ccccc2)nc2cc(Cl)ccc2c1=O`, the inhibition was 15.5%.
As to `Cc1ccc(OCCN(C)c2ccccc2)cn1`, the inhibition is -0.64%.
For `Cc1cc(C)cc(NC(=O)COc2coc(CN3CCc4ccccc43)cc2=O)c1` the value was 69.1% (active); for `Cc1nc(-c2ccc(NC(=O)COC3CCCCC3)cc2)cs1`, 95% (active).
Regarding `O=C(Cc1csc(NC(=O)NC2CCCCC2)n1)Nc1ccccc1Oc1ccccc1`, the inhibition was -3.55%.
In the case of `CCOc1ccc(NC(=O)Cc2ccc(C)s2)cc1`, the inhibition is 59.7% (active).
As to `OC1(C2(O)CC(c3ccccc3)NO2)CCCCC1` (stereo unspecified), the inhibition was 27.1%.
Turning to `Cc1nc(NC(=O)c2cccc(Br)c2)oc1C`, the inhibition was 94.3% (active).
For the molecule `Cc1cc(N2CCNCC2)nc(-c2ccc(C(F)(F)F)cc2)n1`, the inhibition is 82% (active).
As to `COc1cccc(C(=O)NC(C)C23CC4CC(CC(C4)C2)C3)c1` (stereo unspecified), the inhibition was 62.8% (active).
Regarding `Cc1nc2c(OCc3cc(Cl)cc(Cl)c3)cccn2c1N(C)Cc1cccs1`, the inhibition is 82.7% (active).
Consider `Cc1cc(C)n2c(NCc3ccccc3)c(-c3ccc(Cl)cc3)nc2c1`, for which the inhibition is 51.4% (active).
As for `Cc1ccc(C(=O)N2CCC(c3ccc(F)cc3)CC2)s1`, the inhibition is 33.5%.
The result for `N#CCc1ccc(Oc2ccc(C(=O)O)cc2)cc1` reads 34.3%.
Consider `CC(C)N(C(=O)/C=C/c1c(Cl)cccc1Cl)C(C)C`, for which the inhibition was 47.8%.
For `CS(=O)c1ccccc1C(=O)OCc1c(Cl)cccc1Cl` (stereo unspecified) the value was 30.8%.
For `CC(C)CCC(=O)C(C#N)c1nnc(-c2ccccc2)n1C` (stereo unspecified), the inhibition was 85.2% (active).
The result for `Cc1nn(S(=O)(=O)c2cccc([N+](=O)[O-])c2)c(C)c1S(=O)(=O)N1CCCC(C)C1` (stereo unspecified) reads -15.4%.
In the case of `O=C(NS(=O)(=O)c1ccccc1F)c1ccc2c(c1)OCO2`, the inhibition was 98.4% (active).
Regarding `COc1ccc(CC(=O)Nc2cc(C)nn2-c2nc(C)cc(=O)[nH]2)cc1`, the inhibition is 101% (active).
As for `COc1ccc(CN2N=NC3C(=O)N(c4ccc(OC)c(Cl)c4)C(=O)C32)cc1` (stereo unspecified), the inhibition was 83.8% (active).
Take `Cc1cc2ncn(CCCOc3ccccc3)c2cc1C`: the inhibition is 36.7%.
As for `COc1ccc(OCc2cc(C(=O)N(C)CC3CCCCO3)no2)c(Cl)c1` (stereo unspecified), the inhibition result is “inactive”.
For `Cc1sc2nc(-c3cccs3)nc(N3CCNC(C(N)=O)C3)c2c1C` (stereo unspecified), the inhibition is 26%.
`O=c1nc(/C=C/c2ccc(Br)cc2)cc(C(F)(F)F)[nH]1`: the inhibition was 100% (active).
Consider `O=C(NC1CCCCC1)c1cnccn1`, for which the inhibition was 47.9%.
Regarding `CCOc1ccc2cc(C(=O)C(C#N)C(=O)c3ccsc3)[nH]c2c1` (stereo unspecified), the inhibition is 12.1%.
Consider `CCc1cc(=O)[nH]c(-n2nc(C)cc2NC(=O)Cc2ccc(OC)c(OC)c2)n1`, for which the inhibition was 48%.
The result for `O=C1C2=C(Nc3ccccc3S(=O)(=O)C2c2ccc(Cl)cc2)c2ccccc21` (stereo unspecified) reads 66.7% (active).
For the molecule `CC(C)=CCCC(C)CCNCCc1ccco1` (stereo unspecified), the inhibition is -15%.
The result for `Cc1ccc(-c2cc(C(F)(F)C(F)F)[nH]n2)cc1` reads 86.5% (active); that for `Cc1c(C(=O)NCc2ccccc2C(F)(F)F)sc(=O)n1Cc1cccc(C(F)(F)F)c1`, 18.8%; that for `OC(C#Cc1ccccc1)C#CC(O)(c1ccccc1)c1ccccc1` (stereo unspecified), -2.57%.
The result for `Oc1ccc(Nc2nc(N3CCCC3)c3ccccc3n2)cc1` reads 83.1% (active).
For `Cc1ccccc1C(C)NS(=O)(=O)c1ccc(Cl)cc1` (stereo unspecified), the inhibition was 17.3%.
For `N#Cc1ccc(CNc2cccc(Br)c2)c(F)c1` the value was -12.4%; for `COc1ccc(NC(=O)Nc2cccc(-c3ccc(N4CCCC4)nn3)c2)cc1`, 66.1% (active); for `O=C(O)c1sc(Cl)cc1/C=C\c1ccccc1`, 4.33%.
As to `Cc1ccc(S(=O)(=O)N(C)CCOc2ccccc2C)s1`, the inhibition was 55.1% (active).
Regarding `O=C(COc1ccc(Cl)c2ccccc12)NCC(F)(F)F`, the inhibition is 17.8%.
With `COCc1ccc(CN2CCC(C(=O)Nc3ccc(Oc4ccccc4F)cc3)CC2)o1`, the inhibition result was “inactive”.
In the case of `c1ccc2c(c1)CCC(=NNc1nc3ccccc3s1)C2`, the inhibition was 48.5%.
Turning to `COC(=O)N1CCc2onc(-c3ccc(-c4ccccc4)cc3)c2C1`, the inhibition was 25.7%.
As to `c1ccc(-c2noc3nc(NC4CC4)ccc23)cc1`, the inhibition was 44.6%.
On to `CCc1cc2c(=O)n(NC(=O)c3cccc(C)n3)cnc2s1`, for which the inhibition was 99.6% (active).
With `COCCN=c1scc(-c2ccc(Br)cc2)n1N=Cc1ccc(F)cc1`, the inhibition is 40.8%.
Take `c1ccc2c(c1)CCN(c1ncnc3c1oc1ccccc13)C2`: the inhibition is 19.2%.
For `COC(=O)c1ccc(CN(Cc2ccc(OC)cc2)C2CC2)o1` the value was 54.7% (active); for `CCOc1ccc(N2C(=O)C3N=NN(Cc4cc(C(=O)OC)ccc4OC)C3C2=O)cc1` (stereo unspecified), -31.4%.
The result for `N#CC(C#N)=Cc1ccc(-c2ccc(SC(F)F)cc2)o1` reads -10.2%; that for `O=[N+]([O-])c1ccc(C2CN=C(Nc3ccccc3)O2)cc1` (stereo unspecified), 74% (active).
In the case of `Fc1ccccc1CON=C1CCN(c2ncccn2)CC1`, the inhibition was 83.5% (active).
Consider `COc1ccc(C(=O)COC(=O)c2ccccc2[N+](=O)[O-])cc1OC`, for which the inhibition is -15.5%.
As to `COc1cccc(CC(=O)Nc2ccc3c(c2)CCC3)c1`, the inhibition was -43.3%.
In the case of `CC(C)Oc1ccc2c(=O)cc(-c3ccccc3)oc2c1`, the inhibition was 58.7% (active).
For `CC(NC(=O)C1Cc2ccccc2O1)c1ccc(Cl)s1` (stereo unspecified) the value was 4.06%; for `Cc1nc(NCCNC(=O)Nc2ccc(F)c(Cl)c2)cc(N2CCCC2)n1`, 58.8% (active); for `CCCn1c(=O)c2c(nc3n2CCCN3Cc2ccccc2)n(C)c1=O`, 33.4%.
For the molecule `Cc1cc(Cl)ccc1OCc1ccc(C(N)=O)cc1`, the inhibition is 68.2% (active).
For `O=C1N=c2ccc(Br)cc2=C1c1sc(NS(=O)(=O)Cc2ccccc2)nc1O` the value was 16.2%.
In the case of `Clc1ccc(-c2nc(-c3ccccn3)no2)cc1`, the inhibition was 79.7% (active).
For `Cc1nn(CC(O)Cn2c(C)c(C)c3cccc(Cl)c32)c(C)c1Br` (stereo unspecified) the value was 25.1%; for `O=S(=O)(Nc1ccc(SC(F)F)cc1)c1ccc(F)c(F)c1`, 96.8% (active); for `Cc1ccc(-c2csc(C=Cc3c(C)noc3C)n2)cc1`, 43.6%.
